Source: PubChem BioAssay (National Center for Advancing Translational Sciences (NCATS))
MCF10A rereplic – inducers of DNA re-replication in MCF 10A breast cells; actives 2.9% (n = 350,000); AID 624296; MCF 10A DNA re-replication, Hoechst nuclear intensity, 48 h; Potency, µM (titrated, usually from 46.1 µM), hits mostly activators; note: nearly all actives have a fitted effect of over 50% in size
BCR signal inh – chronic active BCR signaling inhibition | Potency, µM (doses to about 46.1 µM), most hits filed as inhibitors | actives 0.05% (n = 340,000) | ABC-DLBCL IkBa-CBG/CBR reporter, luminescence ratio, 4 h; active = well fitted inhibition curve with a large enough effect in the signal ratio, with a control signal flat, not every such curve was filed as active; inconclusive = small, poorly fitted or top-dose-only effect, or effect the other way, or a change in a side signal; the % refers to the signal ratio
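Compounds up to 46 uM were incubated four hours with TMD8 cells whose green CBG68 luciferase is fused to IkappaBalpha; red CBR luminescence normalised the signal, and concentration-effect curves were fitted to fusion, red and ratio data.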
TDP1 cell noCPT – qHTS for Inhibitors of human tyrosyl-DNA phosphodiesterase 1 (TDP1): qHTS in cells in absence of CPT | actives 15% (n = 420,000) | AID 686978, 2013 | DT40 Tdp1-/- hTDP1 cells, no CPT, ATP luminescence, 48 h | Potency, µM (series often up to 46.2 µM), hits mostly inhibitors; note: nearly all actives have a fitted effect of over 55% in size
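DT40 Tdp1-/-;hTDP1 cells, no CPT (DMSO vehicle only), 400 cells/well; compounds pin-transferred; ≥48 hr, 37 °C; CellTiter-Glo 30 min RT dark, luminescence read.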
DT40 TDP1 CPT – growth inhibition of DT40 Tdp1-/-;hTDP1 cells with camptothecin (screen for TDP1 inhibitors). Potency, µM (top dose mostly 46.2 µM), actives largely listed as inhibitors. chicken DT40 Tdp1-/-;hTDP1 cells + 20 nM CPT, ATP luminescence, 48 h. actives 12% (n = 420,000); note: nearly all actives have a fitted effect of over 55% in size
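Chicken DT40 Tdp1-/- cells complemented with human TDP1, 400 cells/well, exposed to compounds plus 20 nM camptothecin for at least 48 h at 37 C; viability read as ATP content by CellTiter-Glo luminescence.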
SW480 rereplic – induces DNA re-replication in SW480 colon adenocarcinoma cells; AID 624297; SW480 DNA re-replication, Hoechst DNA content imaging, 48 h; actives 1.8% (n = 340,000); Potency, µM (highest dose often 46.1 µM), most hits filed as activators; note: nearly all actives have a fitted effect of over 55% in size
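SW480 cells exposed to compounds for 48 hr at 37 C, 5% CO2, then Hoechst-stained 40 min. Nuclear DNA content imaged by fluorescence scanning (405 nm excitation, 500-530 nm emission); re-replication scored as increased high-intensity nuclei.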
IL1B secr inh – inflammasome signaling inhibition, IL-1 beta readout | THP-1 LPS/ATP IL-1B secretion, AlphaLISA, 16 h; hits give low values | activity change, % at 57.5 µM | actives 4.7% (n = 360,000) | AID 743279; in the data active = activity change below about -50%; inconclusive = mostly about -30% to -49%
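Secreted IL-1B measured by AlphaLISA bead assay after 16 h compound exposure of THP-1 cells; compounds (final up to 57.5 uM) added 1 h before LPS (250 ng/mL) and ATP (1.25 mM) stimulation; lower signal means less secretion.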
Hits are given with their value; – = inactive; ? = inconclusive; · = no result shown; ! = repeats disagree; [ ] = another dose, or the depositor's remark. This is a sample that favours compounds with a hit; in the whole collection about 19% have one here. Unless noted, calls come from the whole dose curve; as a rule, active = well fitted curve in the direction sought with a large enough effect; inconclusive = small, poorly fitted or top-dose-only effect, or another doubt; inactive = no such curve, though single readings can be large; an effect the other way counts as inactive or inconclusive.

SMILES	MCF10A rereplic	BCR signal inh	TDP1 cell noCPT	DT40 TDP1 CPT	SW480 rereplic	IL1B secr inh
CC[C@H](C)NC(=O)c1ccc(Cn2c(=S)[nH]c3c([nH]c4ccc(OC)cc43)c2=O)cc1	–	–	–	?	–	–
COc1ccc(C)cc1N1CC(C(=O)Nc2ccccc2N2CCCCC2)CC1=O (centres undefined)	–	–	21µM	?	–	–
Cc1ccn2c(NC3CCCC3)c(-c3cccs3)nc2c1	?	–	23µM	15µM	?	–
Cc1ccc2cc(CN(CCN(C)C)C(=O)Nc3ccc(Cl)cc3)c(=O)[nH]c2c1	?	?	16µM	?	?	·
CCOC(=O)c1cc(C#N)c(Oc2ccccc2)nc1-c1ccccc1	–	?	?	?	–	–
COCCCn1c(=S)[nH]c2sc3c(c2c1=O)CCCS3	?	–	–	–	–	–
CCCCN(C)CCCNC(=O)CN1C(=O)COc2ccc(S(=O)(=O)N3CCOCC3)cc21	–	–	–	–	–	–
COCCCn1c(C(=O)NCCC2=CCCCC2)cc2c(=O)n3ccccc3nc21	–	?	–	–	?	–
C=CCn1cc(/C=N/Nc2nc3ccccc3[nH]2)c2ccccc21	?	?	?	?	–	-95
CCOc1cc(N2CCOCC2)c(OCC)cc1NC(=O)C1CCCC1	–	–	29µM	?	–	–
Cc1cccc(C)c1OCC(=O)NCC1(N(C)C)CCCCC1	·	·	–	–	·	·
COc1ccc(S(=O)(=O)N2CCOCC2)cc1C(=O)N(C)Cc1ccccc1F	–	–	–	–	–	–
CCCCN(CCCC)S(=O)(=O)c1ccc2oc(C(=O)NCc3ccccc3)c(C)c2c1	·	–	14.6µM	10.3µM	·	·
O=C(CSc1n[nH]c(-c2ccccn2)n1)Nc1ccc(Cl)cc1	–	–	4.6µM	6.5µM	9.2µM	–
CC(=O)c1cccc(NC(=O)CSc2nnc(C(C)N(C)C)n2Cc2ccccc2)c1 (centres undefined)	?	–	23µM	?	–	–
CC(C)N(C(=O)[C@H]1C[C@H](CC(=O)NCCc2ccccn2)C(=O)N2CCc3c([nH]c4cc(CCC(=O)N(C)C)ccc34)[C@]12C)C(C)C	–	?	–	–	–	–
COc1cccc(CNC(=O)c2ccc(-n3c(C)cc4c3CCCC4)cc2)c1	·	·	16µM	–	·	·
CC1(C)CC(NC(=O)c2cccc(S(=O)(=O)N(Cc3ccccc3)c3ccccc3)c2)CC(C)(C)N1	–	–	?	?	?	-81
Cc1cnc2c(c1SCC(=O)N(C)c1ccccc1)c(=O)n(C)c(=O)n2C	·	–	–	–	·	·
Cc1ccc2c(c1)N(C(=O)CSc1nncn1C)C(C)(C)c1ssc(=S)c1-2	–	–	?	26µM	?	–
CC(=O)Nc1c2c(nn1-c1ccccc1)CSC2	–	–	–	–	–	–
C[C@@H]1NS(=O)(=O)[C@H]2C[C@@H]3C=C[C@]2(O3)[C@H]1OC(=O)Nc1ccc(C(F)(F)F)cc1[N+](=O)[O-]	–	–	?	?	–	–
Cc1ccccc1C(=O)N1CCC2CC1c1cc(-c3ccc(F)cc3)ccc12 (centres undefined)	?	·	18.4µM	?	–	–
COc1ccc(NC(=O)C2c3ccccc3OCC(=O)N2Cc2cccnc2)cc1 (centres undefined)	·	·	–	–	·	–
COc1ccc(C(=O)Nc2cc(-c3nc4ccccc4s3)ccc2OC)cc1	·	·	5.2µM	3.3µM	·	·
SMILES	MCF10A rereplic	BCR signal inh	TDP1 cell noCPT	DT40 TDP1 CPT	SW480 rereplic	IL1B secr inh
Cc1ccc(CSCC(=O)N2CCCC2)cc1	?	–	–	–	–	–
Cc1ccc(Cn2c(CCNc3nc(-c4ccc(Cl)c([N+](=O)[O-])c4)cs3)nc3cc(C(=O)NCCCO)ccc32)cc1	?	·	13µM	10µM	–	–
Cc1cccc(C)c1OCC(=O)NCC1(N2CCOCC2)CCCCC1	·	·	?	16.4µM	·	·
Cn1ccnc1SCC(=O)N(C1CCCCC1)C1CCCCC1	?	?	14.6µM	?	–	–
O=C(Nc1nccs1)c1ccc(COc2ccc(F)cc2)o1	2.9µM	–	–	–	–	–
CN(C)c1ccc(N2C(=NC(=O)COc3ccccc3)SC3CS(=O)(=O)CC32)cc1 (centres undefined)	–	–	–	–	–	–
CCOC(=O)C1=C(N)Oc2ccc(Br)cc2C1C(C#N)C(=O)OCC (centres undefined)	·	·	–	–	·	·
CCc1ccc(C(=O)C(C)OC(=O)c2nc3nc(C)cc(C)n3n2)cc1 (centres undefined)	–	–	–	–	–	–
CCOC(=O)Cn1c(-c2cccnc2)nc(-c2ccccc2)c1-c1ccccc1	–	?	23µM	?	–	–
COc1cc(C(=O)NCc2nnc(SCC(=O)Nc3nc4ccccc4s3)o2)cc(OC)c1OC	–	?	10µM	9.2µM	?	–
COc1ccc(CCNC(=O)Cn2c(=O)n(-c3cc(F)ccc3F)c(=O)c3sccc32)cc1OC	–	–	15µM	?	–	–
CCN1CCN(c2cc(C)c3cc(NC(=O)Cc4ccc(OC)c(OC)c4)ccc3n2)CC1	–	?	–	–	–	–
CC1CCN(C(=O)c2ccc3c(c2)NC(=O)/C(=C/c2ccccc2)S3)CC1	?	–	–	?	–	·
CCOc1ccc(S(=O)(=O)N(CC(=O)NCc2cccnc2)c2ccc(C)cc2)cc1	–	–	?	?	–	–
Cc1ccc(OCC(=O)Nc2cccc(-c3nnc(-c4ccccc4)o3)c2)cc1	–	?	16µM	16µM	–	–
CS(=O)(=O)Nc1ccc(C2=NN(C(=O)c3ccco3)C(c3ccccc3F)C2)cc1 (centres undefined)	–	?	18.4µM	?	–	–
CC(C)CC(=O)Nc1nc2c(s1)CC(C(C)(C)C)CC2 (centres undefined)	·	·	14.6µM	16.4µM	·	·
COc1cccc(C(=O)COC(=O)c2cccs2)c1	–	–	–	–	–	–
COCCn1c(SCC(=O)Nc2cc(C)on2)nnc1-c1ccccc1	–	–	–	–	–	–
COc1cc(-c2nnc(COC(=O)C3c4ccccc4Oc4ccccc43)o2)cc(OC)c1OC	–	–	?	?	–	–
COc1cccc(C(=O)COC(=O)c2cc(-c3cccs3)nc3ccccc23)c1	·	·	16µM	?	·	·
CCCOc1ccc(CCC(=O)N/N=C/c2ccc([N+](=O)[O-])o2)cc1	–	–	–	16µM	–	–
O=C(CCC(=O)N(CC(=O)NC1CCCC1)Cc1cccs1)Nc1nccs1	–	–	–	–	–	–
COc1ccc(NC(=O)C2CCN(S(=O)(=O)c3ccc4[nH]c(=O)ccc4c3)CC2)cc1Cl	·	·	–	–	·	·
Cc1cc2nc(CCN(C(=S)NCC3CCCO3)C3CCCC3)[nH]c2cc1C (centres undefined)	–	?	?	?	–	-52
CCOc1ccc2c(c1)N(C(=O)CN1C(=O)CCC1=O)C(C)(C)C=C2C	–	–	?	?	–	–
O=c1c2ccccc2ncn1-c1ccc(Br)cc1[N+](=O)[O-]	?	–	–	–	5.8µM	–
